Source: PubChem BioAssay AID2315 (National Center for Advancing Translational Sciences (NCATS), 2010)
Several values for one entry are separate records, joined by “and”; a condition that tells them apart may be missing. Identical values can stand only once. In all, about 290,000 compounds went through this assay and about 27,000 (9.3%) were called active. What follows is part of a selection rich in actives, with near analogues and random picks from the rest. Values without a mark were called inactive. Rule as the data show it: active = inhibition mostly above about 28% (no sharp cut-off); inactive = mostly below about 43%.

Experiment: A qHTS for Small Molecule Inhibitors of Shiga Toxin; also: 0% is about no effect
Conditions: Vero cells, Shiga toxin protein synthesis inhibition reporter; at 38.7 µM, stronger effect = higher value

SMILES	inhibition
NS(=O)(=O)c1ccc(N=Nc2c(O)[nH]c3ccc(Br)cc23)cc1	58.5%
COc1cccc(NC(=S)NC(=O)c2c(Cl)c(C)nn2C)c1	14.4% (active)
Cc1ccc(Sc2cc(C(=O)c3ccccc3C(=O)O)ccc2[N+](=O)[O-])cc1	1.21%
Cc1ccc(N2CCN(/N=C/c3cccs3)CC2)cc1	13.1%
CC(=O)Nc1cccc(Nc2nc(-c3cccs3)nc3ccccc23)c1	27.4%
COc1cc(C2/C(=C(\O)c3ccc4c(c3)CC(C)O4)C(=O)C(=O)N2c2nnc(C)s2)cc(OC)c1OC (centres undefined)	-6.77%
O=C(Nc1ccncc1)Nc1ccc(F)cc1	30.2%
CCn1cc(CN2CCC(n3nccc3NC(=O)CCCc3ccccc3)CC2)c(C)n1	-4.01%
COc1ccc(-n2cnnc2SCC(=O)Nc2cccc(S(N)(=O)=O)c2)cc1	-21.7%
Cc1ccc2c(c1)N(CC(=O)N(Cc1ccccn1)Cc1ccco1)C(=O)C(C(C)C)O2 (centres undefined)	33.8% (active)
COC(=O)C(=Nc1ccccc1)/C(C(=O)C(=O)N(C)c1ccccc1)=C(\O)c1ccc(Cl)cc1	127% (active)
CCOc1ccccc1N1C(=O)CC(Sc2nccc(C)n2)C1=O (centres undefined)	10.8%
N#CCC(=O)N/N=C/c1ccc(SCC(=O)Nc2ccccc2)o1	17.4%
O=C(/C=C/c1ccco1)Nc1ccc(Oc2ccccc2)cc1	80.2% (active)
Fc1ccc(/C=N/n2c(COc3ccccc3)n[nH]c2=S)cc1	-5.88%
C=CCNC(=O)c1csc(-c2ccccc2)n1	11.1%
COC(=O)c1ccc(CN2CCCC(C(=O)Nc3cccc(-n4cnnn4)c3)C2)cc1 (centres undefined)	-11.4%
COc1ccc(C(=O)/C=C/c2ccc(-c3ccccc3)cc2)cc1CSCC(=O)O	-14.5%
CC(=O)NC(CC(=O)Nc1nc(-c2ccccc2)c(C(C)=O)s1)c1ccccc1 (centres undefined)	-5.9%
COC(=O)c1ccc(COc2ccc(C#N)cc2)o1	-6.04%
CN(C)S(=O)(=O)c1ccc(C(=O)NCCN=C2NS(=O)(=O)c3ccccc32)cc1	-13.8%
Cc1ccc(NS(=O)(=O)c2ccc(F)cc2)nc1	-8.43%
COc1ccc(Oc2c(Cl)cnn(-c3ccccc3)c2=O)cc1	-10.6%
CC(C)=CCN1CCN(CCCc2ccccc2)CC1CCO (centres undefined)	-4.24%
COc1ccc(CN2CCNC(=O)C2CC(=O)NCc2cn[nH]c2-c2ccccc2)c(F)c1 (centres undefined)	-2.54%

SMILES	inhibition
O=C(O)CC/C(=N\NC(=O)c1ccc(F)cc1)c1ccc(Br)cc1	57.9% (active)
COc1ccc(C(=O)NC2CC2)cc1OC1CCN(C/C=C/c2ccccc2)CC1	-9.42%
CC(=O)c1ccc(N2CCN(S(=O)(=O)c3c(C)[nH]c(=O)[nH]c3=O)CC2)cc1	16.6%
CC1=NOC(=O)/C1=C\c1ccccc1	-4.49%
CC(C)C(=O)N1CC(=O)Nc2ccc(F)cc2C1c1ccc(F)cc1 (centres undefined)	-3.75%
Cc1nn(-c2ccccc2)c(Cl)c1/C=N/NC(=O)c1nn(C)cc1[N+](=O)[O-]	31.8%
CC(C)CNC(=O)C(=O)NCC(c1ccc2c(c1)OCO2)N1CCOCC1 (centres undefined)	-7.49%
Clc1ccc(N/N=C/c2cccs2)nn1	122% (active)
COc1cccc(CNC(=O)C2CCCN(c3ncnc4c3nc3n4CCCCC3)C2)c1 (centres undefined)	-3.2%
O=C(Nc1ccccc1-c1nc2ccccc2[nH]c1=O)c1cccs1	-5.13%
CCn1ccnc1CNC(=O)CC1C(=O)NCCN1Cc1ccc(F)cc1Cl (centres undefined)	-5.69%
CC(NC(=O)c1cccc2ccccc12)c1ccc2c(c1)CCCC2 (centres undefined)	-3.09%
COc1ccc(CNC(=O)c2c[nH]c3c(OC)cc(OC)cc3c2=O)cc1	-11.7%
c1ccc(CCc2nc(-c3ccncc3)no2)cc1	60.1% (active)
O=C(CNC(=O)C(c1ccccc1)c1ccccc1)N/N=C\c1ccc2c(c1)OCO2	66.2% (active)
COC(=O)Cn1cc(C(=O)c2cccs2)c2ccccc21	2.14%
O=S(=O)(c1ccccc1)c1nc(-c2ccccc2)oc1NCCCN1CCOCC1	-13.1%
CCC(C(=O)NCCC(C)C)N(Cc1ccccc1Cl)C(=O)c1snc(C(N)=O)c1N (centres undefined)	-5.11%
Cc1c(C)c2ccc(OCC(=O)N3CCC(C(=O)O)CC3)c(C)c2oc1=O	-1.33%
CCOc1c2ccc(C(=O)NCc3ccc(OC(F)(F)F)cc3)cc2nn1C	29%
C=CCOc1ccc(C(=O)Nc2ccccc2C(=O)N2CCCC2)cc1	13.9%
COc1ccc(CCNC(=O)CCC(=O)NC2CCCCC2)cc1OC	10.5%
Cc1cc(C)c2nc(-c3ccco3)cc(C(=O)O)c2c1	-7.1%
COC(=O)c1cc(S(=O)(=O)N2CCN(c3cc(C)ccc3C)CC2)c[nH]1	-9.79%
Cc1nc2ccc(C(=O)O)cc2[nH]1	-11.9%

SMILES	inhibition
CSc1ccc(C#N)cc1NC(=O)c1cccc(Cl)c1	-14.6%
COc1ccc(/C=N/NC(=O)c2ccc3c(c2)OCCO3)c(OC)c1	45.8%
CN(C)CCN(C(=O)C1=COCCO1)c1nc2ccc(Cl)cc2s1	128% (active)
COc1ccc(C2C3=C(OC(C)=O)c4ccccc4C3=Nc3c2c(=O)n(C)c(=O)n3C)cc1 (centres undefined)	-4.21% and -6.55%
Cc1ccccc1Nc1nc(-c2cccnc2)cs1	76.4% (active)
Cc1cc(C)c2c(=O)[nH]c(SCC(=O)Nc3ccc(Br)cc3)nc2n1	3.52%
O=C(Nc1nnc(-c2ccc(F)cc2)s1)c1c(F)cccc1Cl	3.43%
CCOc1ccc(OCc2ccc(C(=O)N(C)c3ccccc3)o2)cc1	13%
Cc1cc(OCc2cc(C(=O)NCc3cc(C(C)C)no3)no2)cc(C)c1Cl	79.8% (active)
CC(c1ccccn1)N(C)C(=O)c1ccc2nc(Cc3cccc(Cl)c3)oc2c1 (centres undefined)	73.2% (active)
CC(=C1C(=O)c2ccccc2C1=O)N1CCN(c2ccccn2)CC1	2.68%
CCn1cc(/C=C(\NC(=O)c2ccc(C)cc2)C(=O)NCCN2CCOCC2)c2ccccc21	1.24%
COC(=O)[C@@H]1CC(O)CN1C(=O)C12CC3CC(CC(C3)C1)C2 (some centres undefined)	4.2%
COc1ccc(-c2nc3n(c(=O)c2C#N)CCS3)c(OC)c1	-7.88%
Cc1ccc(NN=C2C(=O)OC(C)(C)OC2=O)c(C)c1	93.9% (active)
CC(C)c1ccc(C(=O)OC2CCOC2=O)cc1 (centres undefined)	-21.8%
Cc1cc(NC(=O)c2cc(-c3cccs3)on2)nn1Cc1ccc(Cl)cc1	9.37%
Cc1cc2[nH]ncc2cc1NC(=S)NC(=O)c1ccccc1	34.9% (active)
CCCCCNC(=O)C1c2ccccc2Oc2ccccc21	-12.3%
Cc1ccc(NS(=O)(=O)c2c(C)[nH]c(C)c2C(=O)N2CCCCC2)c(C)c1	-1.7%
CCNC(=S)N(CCN(CC)CC)Cc1cc2cc3c(cc2[nH]c1=O)OCO3	-7.63%
CCCC(=O)Nc1ccc(Cl)c(NC(=O)c2ccc(Br)o2)c1	-13.8%
O=C(Nc1ccc(CN2CCOCC2)cc1)c1cc(Cl)ccc1Cl	-2.33%
Cc1ncc(CC(=O)n2cc(C(=O)c3cc(Cl)ccc3O)cn2)s1	8.82%
O=C(Nc1nnc(C2CC2)s1)c1cc(Cl)sc1Cl	48% (active)

SMILES	inhibition
CCOC(=O)N1CCN(C(=O)c2cn(C)c3ccc(S(=O)(=O)N(CC)CC)cc3c2=O)CC1	2.57%
CC(C)(C)C(=O)CSc1nc2ccccc2o1	113% (active)
O=C(Nc1cccc2cccnc12)C(F)(F)F	-8.11%
Cc1ccc(Cc2cnc(NC(=O)/C(C#N)=C/c3ccc(-c4cccc([N+](=O)[O-])c4)o3)s2)cc1	19.7%
O=C(COC(=O)c1cc2c(s1)CCCC2)NCc1ccccc1Cl	7.81%
CCOc1cc(/C=C2\SC(N3CCCCC3)=NC2=O)ccc1O	67.1% (active)
Cc1ccc(NC(=O)C2CCCN2S(=O)(=O)c2cccc3cccnc23)c(C)c1 (centres undefined)	-11.1%
COc1ccc2c(C)cc3nnnn3c2c1	-4.48%
COc1cccc(OC)c1OCCN1CCN(C(=O)c2ccco2)CC1	-15.7%
COc1cc(NC(=O)Nc2ccc(C)cc2)cc([N+](=O)[O-])c1	-2.21% (active)
CC1CCN(C(=S)NC(=O)c2ccccc2Br)CC1	14.3%
CCc1ccc(N2CC(C(=O)Nc3ccc(S(=O)(=O)Nc4nccs4)cc3)CC2=O)cc1 (centres undefined)	16.7%
Cc1cc(C)cc(C(=O)OCC(=O)NCCNC(=O)COC(=O)c2cc(C)cc(C)c2)c1	22.3%
CCCCCCCCC(=O)NCCOc1ccccc1	-16.7%
CCc1cc(-c2nnc(SCC(=O)NC3CC3)n2C)cs1	14.1%
Cc1noc(C)c1CCC(=O)O	17.5%
COc1ccc(OC)c(-c2csc(NC(=O)C3=NNC(=O)CC3)n2)c1	-5.75%
CC(=O)c1ccc(OCCN2CCOCC2)cc1	32.1%
CC(NC(=O)C(=O)NN=C1CCC(C(C)(C)C)CC1)c1ccccc1 (centres undefined)	-9.73%
CCOc1ccc(NC(=O)CN2CCN(CC(=O)Nc3ccc(OC)cc3)CC2)cc1	-3.78%
CCCCNC(=O)N(O)C1N(/N=C/c2ccccc2O)C(=S)SC1(C)C (centres undefined)	34.2% (active)
CC(C)c1nc(CNC(=O)CC2C(=O)NCCN2Cc2cccc(F)c2F)cs1 (centres undefined)	-5.01%
Cc1ccc(NC(=O)CC(=O)Nc2ccc(C)cc2)cc1	-2.71%
CCOC(=O)c1sc(=NC(=O)c2ccc(Br)cc2)n(C)c1C	-5.35%
